Several values for one entry are separate records, joined by “and”; a condition that tells them apart may be missing. Equal values may be shown once. A structure can be active in one record and inactive in another. Activity calls are given as the source filed them. Rule for the calls: active = hit-call score of the fitted dose curve at least 0.9, where 1 is the maximum; inactive = score below 0.9.
What was measured:
[1] = read-out: Macrophage colony-stimulating factor (MCSF), CSF1 (gene 1435); test: BSK_hDFCGF_MCSF: BioMAP Diversity Plus: hDFCGF Assay for Macrophage colony-stimulating factor (MCSF) Biomarker Activity (AID 2283060); conditions: primary human foreskin fibroblasts; actives raise or lower the signal
How it was run: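 Human foreskin fibroblast primary cultures; M-CSF measured by ELISA 24 hours after chemical dosing. Bidirectional fitting relative to DMSO, with overt cytotoxicity tracked by parallel SRB total-protein staining (0.1% SRB, 10% TCA fixation, 560 nm).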

[2] = BSK_hDFCGF_SRB: Viability Assessment in the BioMAP Diversity Plus: hDFCGF Assay (AID 2283061); conditions: primary human foreskin fibroblasts;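 note: cells exposed to compound for 24 h before the read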
How it was run: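 Human foreskin fibroblasts in 96-well plates were treated 24 h. Total protein was measured by 0.1% SRB staining after 10% TCA fixation, read at 560 nm. Data were fitted bidirectionally against DMSO.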

[3] = read-out: TIMP metallopeptidase inhibitor 1 (TIMP1), TIMP1 (gene 7076); test: BSK_hDFCGF_TIMP1: BioMAP Diversity Plus: hDFCGF Assay for TIMP metallopeptidase inhibitor 1 (TIMP1) Biomarker Activity (AID 2283062); conditions: primary human foreskin fibroblasts; actives raise or lower the signal
How it was run: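 Human foreskin fibroblast primary cultures dosed for 24 h; secreted/surface TIMP-1 quantified by ELISA. Bidirectional curve fitting against DMSO baseline; cytotoxicity tracked in parallel cultures by SRB total-protein staining.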

[4] = read-out: Monokine induced gamma interferon (MIG), CXCL9 (gene 4283); test: BSK_hDFCGF_MIG: BioMAP Diversity Plus: hDFCGF Assay for Monokine induced gamma interferon (MIG) Biomarker Activity (AID 2283063); conditions: primary human foreskin fibroblasts; actives raise or lower the signal
How it was run: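 MIG/CXCL9 measured by ELISA 24 h after dosing primary human skin fibroblasts. Activity fitted in both directions against DMSO controls. Cytotoxicity was checked in parallel cultures by SRB staining read at 560 nm.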

[5] = read-out: Matrix Metallopeptidase 1 (MMP1), MMP1 (gene 4312); test: BSK_hDFCGF_MMP1: BioMAP Diversity Plus: hDFCGF Assay for Matrix Metallopeptidase 1 (MMP1) Biomarker Activity (AID 2283064); conditions: primary human foreskin fibroblasts; actives raise or lower the signal
How it was run: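 Primary human foreskin fibroblasts in the hDFCGF system were dosed with test chemical, and MMP1 was measured by ELISA 24 h later. Values come from bidirectional curve fitting against the DMSO baseline.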

[6] = read-out: Vascular cell adhesion molecule 1 (VCAM1), VCAM1 (gene 7412); test: BSK_hDFCGF_VCAM1: BioMAP Diversity Plus: hDFCGF Assay for Vascular cell adhesion molecule 1 (VCAM1) Biomarker Activity (AID 2283065); conditions: primary human foreskin fibroblasts; actives raise or lower the signal;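 for AC50: VCAM-1 protein level quantified by ELISA after 24 h chemical exposure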
How it was run: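 Human foreskin fibroblast primary cells dosed with chemical, VCAM-1 measured by ELISA at 24 h. Bidirectional curve fitting relative to DMSO as negative control/baseline.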

[7] = read-out: Plasminogen activator inhibitor-1 (PAI1), SERPINE1 (gene 5054); test: BSK_hDFCGF_PAI1: BioMAP Diversity Plus: hDFCGF Assay for Plasminogen activator inhibitor-1 (PAI1) Biomarker Activity (AID 2283066); conditions: primary human foreskin fibroblasts; actives raise or lower the signal
How it was run: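 PAI-1 levels, determined by ELISA, served as the endpoint in human foreskin fibroblast cultures exposed to compound for 24 h, with DMSO as baseline.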

[8] = read-out: Intercellular Adhesion Molecule 1 (ICAM1), ICAM1 (gene 3383); test: BSK_KF3CT_ICAM1: BioMAP Diversity Plus: KF3CT Assay for Intercellular Adhesion Molecule 1 (ICAM1) Biomarker Activity (AID 2283067); conditions: primary human keratinocytes with fibroblasts; actives raise or lower the signal
How it was run: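 Human keratinocyte–foreskin fibroblast co-culture was treated for 24 h. Cell-surface ICAM-1 was quantified by ELISA, fitted bidirectionally relative to DMSO. Cytotoxicity was checked in parallel cultures by SRB total-protein staining.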

[9] = read-out: Interferon-gamma inducible Protein 10 (IP10), CXCL10 (gene 3627); test: BSK_KF3CT_IP10: BioMAP Diversity Plus: KF3CT Assay for Interferon-gamma inducible Protein 10 (IP10) Biomarker Activity (AID 2283068); conditions: primary human keratinocytes with fibroblasts; actives raise or lower the signal
How it was run: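 Human keratinocyte plus foreskin fibroblast primary co-culture exposed to test chemical for 24 h; IP-10 measured by ELISA. Concentration-response fitted bidirectionally against DMSO control as baseline.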

[10] = BSK_KF3CT_SRB: Viability Assessment in the BioMAP Diversity Plus: KF3CT Assay (AID 2283069); conditions: primary human keratinocytes with fibroblasts;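 note: total protein by sulforhodamine B staining as a cytotoxicity measure; read 24 h after compound addition; fitted for both signal gain and loss against DMSO baseline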
How it was run: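 Human primary keratinocyte plus foreskin fibroblast co-culture exposed to chemicals for 24 h. Total protein measured by 0.1% sulforhodamine B staining after 10% TCA fixation, read at 560 nm; bidirectional fitting versus DMSO baseline.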

Compound: O=C(O)c1nc(Cl)ccc1Cl
- outcome [1]: inactive
- outcome [2]: inactive
- outcome [3]: inactive
- outcome [4]: inactive
- outcome [5]: inactive
- outcome [6]: inactive
- outcome [7]: inactive
- outcome [8]: inactive
- AC50 [9]: 147 nM (active)
- outcome [9]: inactive
- outcome [10]: inactive

Compound: C=CC1(C)OC(=O)N(c2cc(Cl)cc(Cl)c2)C1=O (centres undefined)
- outcome [1]: inactive
- outcome [2]: inactive
- outcome [3]: inactive
- outcome [4]: inactive
- outcome [5]: inactive
- outcome [6]: inactive
- outcome [7]: inactive
- outcome [8]: inactive
- outcome [9]: inactive
- outcome [10]: inactive

Compound: COc1nc(C)nc(NC(=O)NS(=O)(=O)c2ccccc2CCC(F)(F)F)n1
- outcome [1]: inactive
- outcome [2]: inactive
- outcome [3]: inactive
- outcome [4]: inactive
- AC50 [5]: 0.439 µM (active)
- outcome [5]: inactive
- outcome [6]: inactive
- outcome [7]: inactive
- outcome [8]: inactive
- outcome [9]: inactive
- outcome [10]: inactive

Compound: N#Cc1nn(-c2c(Cl)cc(C(F)(F)F)cc2Cl)c(N)c1S(=O)C(F)(F)F (centres undefined)
- outcome [1]: inactive
- outcome [2]: inactive
- outcome [3]: inactive
- outcome [4]: inactive
- outcome [5]: inactive
- outcome [6]: inactive
- outcome [7]: inactive
- outcome [8]: inactive
- AC50 [9]: 29100 nM (active)
- outcome [10]: inactive

Compound: CON(C)C(=O)Nc1ccc(Cl)c(Cl)c1
- outcome [1]: inactive
- outcome [2]: inactive
- outcome [3]: inactive
- outcome [4]: inactive
- outcome [5]: inactive
- outcome [6]: inactive
- outcome [7]: inactive
- outcome [8]: inactive
- outcome [9]: inactive
- outcome [10]: inactive

Compound: CCCCNC(=O)n1c(NC(=O)OC)nc2ccccc21
- outcome [1]: inactive
- outcome [2]: inactive
- outcome [3]: inactive
- outcome [4]: inactive
- AC50 [5]: 11.3 µM (active)
- outcome [6]: inactive
- outcome [7]: inactive
- outcome [8]: inactive
- outcome [9]: inactive
- outcome [10]: inactive

Compound: COc1nc(C)nc(NC(=O)NS(=O)(=O)c2ccccc2Cl)n1
- outcome [1]: inactive
- outcome [2]: inactive
- outcome [3]: inactive
- outcome [4]: inactive
- outcome [5]: inactive
- outcome [6]: inactive
- outcome [7]: inactive
- outcome [8]: inactive
- AC50 [9]: 148 nM (active)
- outcome [9]: inactive
- outcome [10]: inactive

Compound: CCCCNC(=O)OCC#CI
- AC50 [1]: 5.14 µM (active) and 9.67 µM (active)
- AC50 [2]: 12.4 µM (active) and 3.49 µM (active)
- AC50 [3]: 7.08 µM (active) and 26 µM (active)
- AC50 [4]: 5.27 µM (active) and 3.85 µM (active)
- AC50 [5]: 8.48 µM (active) and 7.13 µM (active)
- AC50 [6]: 3.08 µM (active) and 10.7 µM (active)
- AC50 [7]: 7.77 µM (active) and 7.46 µM (active)
- AC50 [8]: 35.1 µM (active) and 15.5 µM (active)
- AC50 [9]: 33.2 µM (active) and 11.9 µM (active)
- AC50 [10]: 29.3 µM (active) and 18 µM (active)

Compound: CC(C)Oc1cc(-n2nc(C(C)(C)C)oc2=O)c(Cl)cc1Cl
- AC50 [1]: 15.2 µM (active)
- AC50 [2]: 28.6 µM (active)
- outcome [3]: inactive
- outcome [4]: inactive
- AC50 [5]: 5.65 µM (active)
- AC50 [6]: 32 µM (active)
- AC50 [7]: 24.4 µM (active)
- outcome [8]: inactive
- AC50 [9]: 14900 nM (active)
- outcome [10]: inactive

Compound: Oc1ccccc1-c1ccccc1
- outcome [1]: inactive
- outcome [2]: inactive
- outcome [3]: inactive
- outcome [4]: inactive
- outcome [5]: inactive
- outcome [6]: inactive
- outcome [7]: inactive
- outcome [8]: inactive
- outcome [9]: inactive
- outcome [10]: inactive

Compound: CCON=C(CC)C1=C(O)CC(c2c(C)cc(C)cc2C)CC1=O (centres undefined)
- outcome [1]: inactive
- outcome [2]: inactive
- outcome [3]: inactive
- outcome [4]: inactive
- outcome [5]: inactive
- outcome [6]: inactive
- outcome [7]: inactive
- outcome [8]: inactive
- outcome [9]: inactive
- outcome [10]: inactive

Compound: Cc1c(F)c(F)c(COC(=O)C2C(/C=C(\Cl)C(F)(F)F)C2(C)C)c(F)c1F (centres undefined)
- AC50 [1]: 3.03 µM (active)
- outcome [2]: inactive
- outcome [3]: inactive
- outcome [4]: inactive
- AC50 [5]: 1.22 µM (active)
- outcome [6]: inactive
- outcome [7]: inactive
- outcome [8]: inactive
- outcome [9]: inactive
- outcome [10]: inactive

Compound: CCNc1nc(Cl)nc(NC(C)C)n1
- outcome [1]: inactive
- outcome [2]: inactive
- outcome [3]: inactive
- outcome [4]: inactive
- outcome [5]: inactive
- outcome [6]: inactive
- outcome [7]: inactive
- outcome [8]: inactive
- AC50 [9]: 148 nM (active)
- outcome [10]: inactive

Compound: COc1cnc(OC)n2nc(NS(=O)(=O)c3c(OCC(F)F)cccc3C(F)(F)F)nc12
- outcome [1]: inactive
- outcome [2]: inactive
- AC50 [3]: 20 µM (active)
- outcome [3]: inactive
- outcome [4]: inactive
- outcome [5]: inactive
- outcome [6]: inactive
- outcome [7]: inactive
- outcome [8]: inactive
- AC50 [9]: 34200 nM (active)
- outcome [9]: inactive
- outcome [10]: inactive

Compound: COC(=O)C(C)Oc1ccc(Oc2ccc(Cl)cc2Cl)cc1 (centres undefined)
- outcome [1]: inactive
- outcome [2]: inactive
- outcome [3]: inactive
- outcome [4]: inactive
- outcome [5]: inactive
- outcome [6]: inactive
- outcome [7]: inactive
- AC50 [8]: 25.1 µM (active)
- outcome [8]: inactive
- AC50 [9]: 25.4 µM (active) and 20 µM (active)
- outcome [9]: inactive
- outcome [10]: inactive

Compound: C=CCC1=C(C)C(OC(=O)C2C(C=C(C)C)C2(C)C)CC1=O (centres undefined)
- AC50 [1]: 31.2 µM (active) and 38.4 µM (active) and 29.1 µM (active)
- AC50 [2]: 32.4 µM (active) [middle of 4 runs]
- AC50 [3]: 33.9 µM (active) [middle of 4 runs]
- AC50 [4]: 38.9 µM (active) [middle of 4 runs]
- AC50 [5]: 35.6 µM (active) [middle of 4 runs]
- AC50 [6]: 28.7 µM (active) [middle of 4 runs]
- AC50 [7]: 30.4 µM (active) and 38.4 µM (active) and 38.8 µM (active)
- outcome [8]: inactive
- AC50 [9]: 35 µM (active) and 31 µM (active) and 29.2 µM (active)
- outcome [9]: inactive
- AC50 [10]: 34.7 µM (active) and 25.5 µM (active)
- outcome [10]: inactive
